Article PMC5540273 (PLoS ONE, 2017)

What follows are compounds tested on T1, DLK. Details: concentration: 1 μM, replicates: in singlicate; n = 1.
T1 construct: gene MAP3K12
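Note: KINOMEscan kinase panel screen.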

In order of rising “%Inh” value:
1. Nc1ncnc2c1ncn2-c1cccc2ccccc12 [SKF-97184]  0%
2. Cc1ccc(-c2ccc3c(ccc4sc5c(c43)NC[C@@H](C)N=C5N(C)C)n2)cn1  0%
3. CCCNC(=O)Nc1ccc(Oc2ncnc3ccn(C)c23)cc1  0%
4. CCCC(=O)Nc1n[nH]c2ncc(-c3cccc4ccccc34)cc12 [SB-642057]  0%
5. CCC(=O)c1c(-c2ccccc2)c2cc(Cl)ccc2c(=O)n1Cc1ccc(C(=O)O)cc1  0%
6. COc1cc2ncn(-c3cc(OCCCc4ccccc4)c(C(N)=O)s3)c2cc1OC [GSK205189]  0%
7. Cc1cc(Nc2nc(-c3cccc(C)n3)nc3ccccc23)ccn1 [GW872411]  0%
8. COc1ccc(-c2cc3c(C)nc(N)nc3n([C@H]3CC[C@H](OCCO)CC3)c2=O)cn1  0%
9. Nc1nc(N)c2nc(-c3ccccc3)[nH]c2n1 [SKF-12778]  1%
10. CN1C(=O)C(Nc2ccccc2)=C(c2ccccc2)C1=O [SB-300079]  1%
11. COc1cccc(C2=C(N(C)c3ccccc3)C(=O)NC2=O)c1 [SB-334865]  4%
12. COc1ccc(-c2cc3c(C)nc(N)nc3n([C@H]3CC[C@H](O)CC3)c2=O)cn1  5%
13. Nc1nccc2scc(-c3ccc4c(c3)CCN4C(=O)Cc3ccccc3)c12 [GSK2576924]  7%
14. COc1cc2ncn(-c3cc(OCc4ccncc4Br)c(C(N)=O)s3)c2cc1OC [GW854278]  12%
15. Cc1cccc(-c2cc(-c3c[nH]nc3-c3ccccn3)ccn2)c1 [GW679395]  13%
16. COc1cc2ncn(-c3cc(OCc4ccc(S(C)(=O)=O)cc4)c(C(N)=O)s3)c2cc1OC [GW869979]  13%
17. Nc1ncnc2c1ncn2-c1cccc(F)c1 [SKF-97560]  19%
18. O=C(Nc1ccc2c(c1)OCO2)NC1CCN(c2ccnc(NCc3ccc(F)cc3)n2)CC1 [GSK1379859]  22%
19. O=C(Nc1n[nH]c2nc(-c3ccccc3)c(Cl)cc12)C1CC1 [SB-734909]  22%
20. Nc1n[nH]c2nnc(-c3ccccc3)c(-c3ccccc3)c12 [GW554060]  25%
21. Nc1nc(-c2ccccc2F)c(-c2ccnc3ccccc23)s1 [GW560459]  36%
22. COc1ccc(CNC(=O)NC2CCN(c3ccnc(Nc4ccc(F)cc4)n3)C2)cc1 (stereo not shown) [GSK1379706]  42%

What follows are compounds tested on T2, DMPK2. Details: concentration: 1 μM, replicates: in singlicate; n = 1.
T2 construct: gene CDC42BPG

In order of falling “%Inh” value:
1. Cc1cccc(-c2nc(Nc3ccc4c(cnn4C)c3)c3ccccc3n2)n1 [GW876731]  22%
2. Nc1nccc2scc(-c3ccc4c(c3)CCN4C(=O)Cc3ccccc3)c12 [GSK2576924]  22%
3. O=C(Nc1ccc2c(c1)OCO2)NC1CCN(c2ccnc(NCc3ccc(F)cc3)n2)CC1 [GSK1379859]  16%
4. COc1ccc(CNC(=O)NC2CCN(c3ccnc(Nc4ccc(F)cc4)n3)C2)cc1 (stereo not shown) [GSK1379706]  16%
5. Nc1ncnc2c1ncn2-c1cccc(F)c1 [SKF-97560]  14%
6. Nc1ncnc2c1ncn2-c1ccc(Cl)cc1 [AH2635]  12%
7. O=C(NCCNc1ccnc(Nc2ccc(F)cc2)n1)Nc1ccc2c(c1)OCO2 [GSK1379882]  11%
8. O=C(Nc1n[nH]c2nc(-c3ccccc3)c(Cl)cc12)C1CC1 [SB-734909]  11%
9. COc1cc2ncn(-c3cc(OCc4ccc(S(C)(=O)=O)cc4)c(C(N)=O)s3)c2cc1OC [GW869979]  10%
10. COc1ccc(Nc2nccc(N3CCC(NS(=O)(=O)c4ccc(NC(C)=O)cc4)C3)n2)cc1 (stereo not shown) [GSK1379729]  8%
11. O=C(NCc1cccs1)c1cc(C(=O)c2c(Cl)cccc2Cl)c[nH]1 [GW823670]  4%
12. CCCC(=O)Nc1n[nH]c2ncc(-c3cccc4ccccc34)cc12 [SB-642057]  4%
13. Nc1nc(-c2ccccc2F)c(-c2ccnc3ccccc23)s1 [GW560459]  3%
14. Cc1cc(Nc2nc(-c3cccc(C)n3)nc3ccccc23)ccn1 [GW872411]  2%
15. Cc1cccc(-c2cc(-c3c[nH]nc3-c3ccccn3)ccn2)c1 [GW679395]  1%
16. CCn1c(-c2ccoc2)nc2cnccc21 [SB-733887]  0%
17. O=c1cc(N2CCOCC2)nc2n(Cc3ccc(F)c(Cl)c3)ccn12 [GSK2297099]  0%
18. Cl.NS(=O)(=O)c1cccc(Nc2cc(-c3ccc(F)cc3)n[nH]2)c1 [GW824645]  0%
19. COc1cc(Nc2nccc(N3CCC(NC(=O)C4COc5ccccc5O4)C3)n2)cc(OC)c1OC (stereo not shown) [GSK1379761]  0%
20. COC(=O)c1c(-c2ccccc2)c2cc(Br)ccc2c(=O)n1Cc1ccc(NC(=O)CCC(=O)O)cc1  0%
21. CN1C(=O)C(Nc2cc(Cl)c(O)c(Cl)c2)=C(c2ccc(Cl)cc2)C1=O [SB-404321]  0%
22. CCC(=O)c1c(-c2ccccc2)c2cc(Cl)ccc2c(=O)n1Cc1cc(S(C)(=O)=O)n(CC(N)=O)n1  0%
23. CCn1c(-c2nonc2N)nc2ccccc21 [SB-693162/GW549034]  0%
24. COc1cc2nccc(Nc3cccc(Oc4ccccc4)c3)c2cc1OC.Cl [GW284543]  0%
25. COc1ccc(-c2cc3c(C)nc(N)nc3n([C@H]3CC[C@H](O)CC3)c2=O)cn1  0%
26. Nc1ncnc2c1ncn2-c1cccc2ccccc12 [SKF-97184]  0%
27. COc1cccc(C2=C(N(C)c3ccccc3)C(=O)NC2=O)c1 [SB-334865]  0%
28. Nc1nc(N)c2nc(-c3ccccc3)[nH]c2n1 [SKF-12778]  0%
29. COc1cc2ncn(-c3cc(OCc4ccncc4Br)c(C(N)=O)s3)c2cc1OC [GW854278]  0%
30. Nc1n[nH]c2nnc(-c3ccccc3)c(-c3ccccc3)c12 [GW554060]  0%
31. Cc1ccc(-c2ccc3c(ccc4sc5c(c43)NC[C@@H](C)N=C5N(C)C)n2)cn1  0%
32. CCCNC(=O)Nc1ccc(Oc2ncnc3ccn(C)c23)cc1  0%
33. CCC(=O)c1c(-c2ccccc2)c2cc(Cl)ccc2c(=O)n1Cc1ccc(C(=O)O)cc1  0%
34. COc1cc2ncn(-c3cc(OCCCc4ccccc4)c(C(N)=O)s3)c2cc1OC [GSK205189]  0%
35. COc1ccc(-c2cc3c(C)nc(N)nc3n([C@H]3CC[C@H](OCCO)CC3)c2=O)cn1  0%
36. CN1C(=O)C(Nc2ccccc2)=C(c2ccccc2)C1=O [SB-300079]  0%
